Reference: the supplement of paper PMC11732987, “Enantioselective OTUD7B fragment discovery through chemoproteomics screening and high-throughput optimisation” (Communications Chemistry, 2025)

Columns and labels:
Assay in all cases: log2 ratio of Biotin-Ahx-Ub-VS probe labelling (fragment/DMSO); higher = less target engagement (more negative = stronger competition), active = hit call of the paper (q ≤ 0.05, log2 ratio ≤ -1)
Details in all cases: compound concentration: 200 uM; treatment time: 3 h
USP34 = USP34 (UniProt Q70CQ2)
Method in brief: (§1)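 Labelled DUBs from HEK293T lysate were NeutrAvidin-enriched, digested with LysC and trypsin, and run by diaPASEF LC-MS/MS. Before that, each 495 µg sample in Tris/CHAPS/IGEPAL buffer with protease inhibitors was treated in triplicate with fragment at 200 µM or vehicle for 3 h, then with Biotin-Ahx-Ub-VS at 0.5 µM final for 1 h. Values are average log2 ratios of fragment over vehicle by unpaired t-test, based on global-median-normalised Spectronaut label-free quantities from proteins with ≥2 unique peptides.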

USP36 = target: T1, USP36 (UniProt Q9P275)
T1 sequence (whole entry): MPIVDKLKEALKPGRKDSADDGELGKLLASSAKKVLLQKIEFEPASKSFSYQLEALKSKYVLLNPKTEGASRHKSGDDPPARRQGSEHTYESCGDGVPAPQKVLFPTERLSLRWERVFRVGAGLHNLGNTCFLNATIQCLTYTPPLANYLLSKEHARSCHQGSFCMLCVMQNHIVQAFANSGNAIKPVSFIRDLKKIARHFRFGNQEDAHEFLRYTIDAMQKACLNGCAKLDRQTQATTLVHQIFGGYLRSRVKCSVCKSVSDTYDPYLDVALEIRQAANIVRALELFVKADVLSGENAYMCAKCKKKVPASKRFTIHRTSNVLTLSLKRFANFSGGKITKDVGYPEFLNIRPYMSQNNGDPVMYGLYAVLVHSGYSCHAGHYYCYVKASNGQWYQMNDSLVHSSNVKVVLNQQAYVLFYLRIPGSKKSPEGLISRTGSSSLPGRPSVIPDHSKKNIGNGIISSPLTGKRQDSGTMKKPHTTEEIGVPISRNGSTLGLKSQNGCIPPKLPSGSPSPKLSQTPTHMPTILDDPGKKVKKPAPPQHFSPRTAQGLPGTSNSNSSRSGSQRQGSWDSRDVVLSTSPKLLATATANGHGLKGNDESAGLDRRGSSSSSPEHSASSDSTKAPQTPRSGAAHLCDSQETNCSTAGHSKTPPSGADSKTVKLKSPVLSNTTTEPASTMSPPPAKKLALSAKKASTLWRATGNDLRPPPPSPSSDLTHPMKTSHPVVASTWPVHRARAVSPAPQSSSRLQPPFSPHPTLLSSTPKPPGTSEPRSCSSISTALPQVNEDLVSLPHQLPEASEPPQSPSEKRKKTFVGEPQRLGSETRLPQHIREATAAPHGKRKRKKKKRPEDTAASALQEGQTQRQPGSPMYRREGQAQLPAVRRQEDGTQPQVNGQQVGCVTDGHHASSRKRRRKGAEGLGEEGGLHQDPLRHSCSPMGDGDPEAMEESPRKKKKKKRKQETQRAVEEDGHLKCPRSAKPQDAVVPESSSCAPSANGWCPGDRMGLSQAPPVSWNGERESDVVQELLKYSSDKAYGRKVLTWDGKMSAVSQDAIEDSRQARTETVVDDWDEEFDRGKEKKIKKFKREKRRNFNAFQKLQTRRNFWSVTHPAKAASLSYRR
Method in brief: as §1

USP38 = target: T2, USP38 (UniProt Q8NB14)
T2 sequence (whole entry): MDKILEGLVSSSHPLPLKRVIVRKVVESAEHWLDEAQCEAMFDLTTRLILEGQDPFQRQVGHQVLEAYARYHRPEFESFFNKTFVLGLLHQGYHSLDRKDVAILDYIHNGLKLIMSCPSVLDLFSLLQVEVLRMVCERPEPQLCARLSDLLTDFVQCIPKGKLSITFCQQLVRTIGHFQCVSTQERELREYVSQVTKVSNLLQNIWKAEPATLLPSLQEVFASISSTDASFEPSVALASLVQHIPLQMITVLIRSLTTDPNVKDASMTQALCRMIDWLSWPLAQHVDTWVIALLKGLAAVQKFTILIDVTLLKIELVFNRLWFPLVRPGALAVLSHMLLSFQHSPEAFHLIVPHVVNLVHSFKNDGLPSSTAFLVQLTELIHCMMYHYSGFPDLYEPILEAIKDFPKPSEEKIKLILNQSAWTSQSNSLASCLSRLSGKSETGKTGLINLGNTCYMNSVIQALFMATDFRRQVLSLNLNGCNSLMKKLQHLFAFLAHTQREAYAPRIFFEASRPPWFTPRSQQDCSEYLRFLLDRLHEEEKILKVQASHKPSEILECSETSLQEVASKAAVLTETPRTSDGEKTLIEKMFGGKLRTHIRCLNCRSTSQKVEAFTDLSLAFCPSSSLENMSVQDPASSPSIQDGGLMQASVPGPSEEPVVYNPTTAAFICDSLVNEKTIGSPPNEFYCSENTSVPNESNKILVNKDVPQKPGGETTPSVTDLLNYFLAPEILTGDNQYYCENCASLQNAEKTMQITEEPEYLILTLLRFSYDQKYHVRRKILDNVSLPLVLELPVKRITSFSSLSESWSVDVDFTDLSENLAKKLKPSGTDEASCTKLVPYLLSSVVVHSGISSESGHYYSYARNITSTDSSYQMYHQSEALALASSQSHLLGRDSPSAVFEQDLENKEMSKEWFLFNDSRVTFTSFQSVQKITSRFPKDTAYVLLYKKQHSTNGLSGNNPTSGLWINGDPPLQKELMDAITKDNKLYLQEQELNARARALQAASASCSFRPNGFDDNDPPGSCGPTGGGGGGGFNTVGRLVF
Method in brief: as §1

USP39 = target: T3, USP39 (UniProt Q53GS9)
T3 sequence (whole entry): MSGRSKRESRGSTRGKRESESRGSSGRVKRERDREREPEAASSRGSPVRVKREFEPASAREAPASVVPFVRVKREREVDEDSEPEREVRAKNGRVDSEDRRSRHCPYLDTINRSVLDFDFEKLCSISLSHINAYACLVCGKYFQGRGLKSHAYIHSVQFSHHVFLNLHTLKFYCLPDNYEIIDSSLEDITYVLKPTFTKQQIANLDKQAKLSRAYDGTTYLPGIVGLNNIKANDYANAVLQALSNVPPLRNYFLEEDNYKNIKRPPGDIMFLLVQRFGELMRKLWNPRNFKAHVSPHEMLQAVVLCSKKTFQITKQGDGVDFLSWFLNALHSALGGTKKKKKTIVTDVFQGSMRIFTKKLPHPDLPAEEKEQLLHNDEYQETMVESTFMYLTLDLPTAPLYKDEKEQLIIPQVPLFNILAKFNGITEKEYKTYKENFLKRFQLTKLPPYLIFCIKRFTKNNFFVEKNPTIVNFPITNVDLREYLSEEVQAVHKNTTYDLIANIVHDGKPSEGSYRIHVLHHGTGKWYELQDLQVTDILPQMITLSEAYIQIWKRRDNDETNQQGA
Method in brief: as §1

USP4 = target: T4, USP4 (UniProt Q13107)
T4 sequence (whole entry): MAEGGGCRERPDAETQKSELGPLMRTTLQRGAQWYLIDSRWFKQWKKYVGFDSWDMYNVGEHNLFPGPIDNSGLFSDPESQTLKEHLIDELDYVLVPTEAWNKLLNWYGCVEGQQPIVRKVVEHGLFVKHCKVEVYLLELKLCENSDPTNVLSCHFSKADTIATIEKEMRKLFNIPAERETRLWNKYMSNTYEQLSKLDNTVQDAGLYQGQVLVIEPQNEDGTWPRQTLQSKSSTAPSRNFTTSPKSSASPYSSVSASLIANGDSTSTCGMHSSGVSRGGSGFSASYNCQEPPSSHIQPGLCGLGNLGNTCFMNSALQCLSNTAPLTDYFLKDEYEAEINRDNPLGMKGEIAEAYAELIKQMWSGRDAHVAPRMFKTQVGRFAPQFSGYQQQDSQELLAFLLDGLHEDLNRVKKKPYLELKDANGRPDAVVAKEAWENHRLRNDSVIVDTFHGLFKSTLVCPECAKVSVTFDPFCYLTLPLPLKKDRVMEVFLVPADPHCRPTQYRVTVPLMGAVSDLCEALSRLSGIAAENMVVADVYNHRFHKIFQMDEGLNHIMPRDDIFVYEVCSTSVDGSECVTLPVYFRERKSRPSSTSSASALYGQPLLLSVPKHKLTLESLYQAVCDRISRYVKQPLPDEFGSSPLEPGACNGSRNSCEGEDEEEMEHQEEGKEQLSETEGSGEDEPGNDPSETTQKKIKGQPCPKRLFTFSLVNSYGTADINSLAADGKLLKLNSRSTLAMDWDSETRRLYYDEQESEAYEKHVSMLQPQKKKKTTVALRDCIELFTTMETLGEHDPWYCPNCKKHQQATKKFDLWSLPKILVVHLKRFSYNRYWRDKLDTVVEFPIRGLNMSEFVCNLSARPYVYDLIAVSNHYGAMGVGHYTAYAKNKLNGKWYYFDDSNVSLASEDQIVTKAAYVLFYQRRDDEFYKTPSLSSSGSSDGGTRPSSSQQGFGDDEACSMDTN
Method in brief: as §1

Measured: log2 ratio of Biotin-Ahx-Ub-VS probe labelling

Chain of USP34 (Q70CQ2 whole entry, the tested form may be a part): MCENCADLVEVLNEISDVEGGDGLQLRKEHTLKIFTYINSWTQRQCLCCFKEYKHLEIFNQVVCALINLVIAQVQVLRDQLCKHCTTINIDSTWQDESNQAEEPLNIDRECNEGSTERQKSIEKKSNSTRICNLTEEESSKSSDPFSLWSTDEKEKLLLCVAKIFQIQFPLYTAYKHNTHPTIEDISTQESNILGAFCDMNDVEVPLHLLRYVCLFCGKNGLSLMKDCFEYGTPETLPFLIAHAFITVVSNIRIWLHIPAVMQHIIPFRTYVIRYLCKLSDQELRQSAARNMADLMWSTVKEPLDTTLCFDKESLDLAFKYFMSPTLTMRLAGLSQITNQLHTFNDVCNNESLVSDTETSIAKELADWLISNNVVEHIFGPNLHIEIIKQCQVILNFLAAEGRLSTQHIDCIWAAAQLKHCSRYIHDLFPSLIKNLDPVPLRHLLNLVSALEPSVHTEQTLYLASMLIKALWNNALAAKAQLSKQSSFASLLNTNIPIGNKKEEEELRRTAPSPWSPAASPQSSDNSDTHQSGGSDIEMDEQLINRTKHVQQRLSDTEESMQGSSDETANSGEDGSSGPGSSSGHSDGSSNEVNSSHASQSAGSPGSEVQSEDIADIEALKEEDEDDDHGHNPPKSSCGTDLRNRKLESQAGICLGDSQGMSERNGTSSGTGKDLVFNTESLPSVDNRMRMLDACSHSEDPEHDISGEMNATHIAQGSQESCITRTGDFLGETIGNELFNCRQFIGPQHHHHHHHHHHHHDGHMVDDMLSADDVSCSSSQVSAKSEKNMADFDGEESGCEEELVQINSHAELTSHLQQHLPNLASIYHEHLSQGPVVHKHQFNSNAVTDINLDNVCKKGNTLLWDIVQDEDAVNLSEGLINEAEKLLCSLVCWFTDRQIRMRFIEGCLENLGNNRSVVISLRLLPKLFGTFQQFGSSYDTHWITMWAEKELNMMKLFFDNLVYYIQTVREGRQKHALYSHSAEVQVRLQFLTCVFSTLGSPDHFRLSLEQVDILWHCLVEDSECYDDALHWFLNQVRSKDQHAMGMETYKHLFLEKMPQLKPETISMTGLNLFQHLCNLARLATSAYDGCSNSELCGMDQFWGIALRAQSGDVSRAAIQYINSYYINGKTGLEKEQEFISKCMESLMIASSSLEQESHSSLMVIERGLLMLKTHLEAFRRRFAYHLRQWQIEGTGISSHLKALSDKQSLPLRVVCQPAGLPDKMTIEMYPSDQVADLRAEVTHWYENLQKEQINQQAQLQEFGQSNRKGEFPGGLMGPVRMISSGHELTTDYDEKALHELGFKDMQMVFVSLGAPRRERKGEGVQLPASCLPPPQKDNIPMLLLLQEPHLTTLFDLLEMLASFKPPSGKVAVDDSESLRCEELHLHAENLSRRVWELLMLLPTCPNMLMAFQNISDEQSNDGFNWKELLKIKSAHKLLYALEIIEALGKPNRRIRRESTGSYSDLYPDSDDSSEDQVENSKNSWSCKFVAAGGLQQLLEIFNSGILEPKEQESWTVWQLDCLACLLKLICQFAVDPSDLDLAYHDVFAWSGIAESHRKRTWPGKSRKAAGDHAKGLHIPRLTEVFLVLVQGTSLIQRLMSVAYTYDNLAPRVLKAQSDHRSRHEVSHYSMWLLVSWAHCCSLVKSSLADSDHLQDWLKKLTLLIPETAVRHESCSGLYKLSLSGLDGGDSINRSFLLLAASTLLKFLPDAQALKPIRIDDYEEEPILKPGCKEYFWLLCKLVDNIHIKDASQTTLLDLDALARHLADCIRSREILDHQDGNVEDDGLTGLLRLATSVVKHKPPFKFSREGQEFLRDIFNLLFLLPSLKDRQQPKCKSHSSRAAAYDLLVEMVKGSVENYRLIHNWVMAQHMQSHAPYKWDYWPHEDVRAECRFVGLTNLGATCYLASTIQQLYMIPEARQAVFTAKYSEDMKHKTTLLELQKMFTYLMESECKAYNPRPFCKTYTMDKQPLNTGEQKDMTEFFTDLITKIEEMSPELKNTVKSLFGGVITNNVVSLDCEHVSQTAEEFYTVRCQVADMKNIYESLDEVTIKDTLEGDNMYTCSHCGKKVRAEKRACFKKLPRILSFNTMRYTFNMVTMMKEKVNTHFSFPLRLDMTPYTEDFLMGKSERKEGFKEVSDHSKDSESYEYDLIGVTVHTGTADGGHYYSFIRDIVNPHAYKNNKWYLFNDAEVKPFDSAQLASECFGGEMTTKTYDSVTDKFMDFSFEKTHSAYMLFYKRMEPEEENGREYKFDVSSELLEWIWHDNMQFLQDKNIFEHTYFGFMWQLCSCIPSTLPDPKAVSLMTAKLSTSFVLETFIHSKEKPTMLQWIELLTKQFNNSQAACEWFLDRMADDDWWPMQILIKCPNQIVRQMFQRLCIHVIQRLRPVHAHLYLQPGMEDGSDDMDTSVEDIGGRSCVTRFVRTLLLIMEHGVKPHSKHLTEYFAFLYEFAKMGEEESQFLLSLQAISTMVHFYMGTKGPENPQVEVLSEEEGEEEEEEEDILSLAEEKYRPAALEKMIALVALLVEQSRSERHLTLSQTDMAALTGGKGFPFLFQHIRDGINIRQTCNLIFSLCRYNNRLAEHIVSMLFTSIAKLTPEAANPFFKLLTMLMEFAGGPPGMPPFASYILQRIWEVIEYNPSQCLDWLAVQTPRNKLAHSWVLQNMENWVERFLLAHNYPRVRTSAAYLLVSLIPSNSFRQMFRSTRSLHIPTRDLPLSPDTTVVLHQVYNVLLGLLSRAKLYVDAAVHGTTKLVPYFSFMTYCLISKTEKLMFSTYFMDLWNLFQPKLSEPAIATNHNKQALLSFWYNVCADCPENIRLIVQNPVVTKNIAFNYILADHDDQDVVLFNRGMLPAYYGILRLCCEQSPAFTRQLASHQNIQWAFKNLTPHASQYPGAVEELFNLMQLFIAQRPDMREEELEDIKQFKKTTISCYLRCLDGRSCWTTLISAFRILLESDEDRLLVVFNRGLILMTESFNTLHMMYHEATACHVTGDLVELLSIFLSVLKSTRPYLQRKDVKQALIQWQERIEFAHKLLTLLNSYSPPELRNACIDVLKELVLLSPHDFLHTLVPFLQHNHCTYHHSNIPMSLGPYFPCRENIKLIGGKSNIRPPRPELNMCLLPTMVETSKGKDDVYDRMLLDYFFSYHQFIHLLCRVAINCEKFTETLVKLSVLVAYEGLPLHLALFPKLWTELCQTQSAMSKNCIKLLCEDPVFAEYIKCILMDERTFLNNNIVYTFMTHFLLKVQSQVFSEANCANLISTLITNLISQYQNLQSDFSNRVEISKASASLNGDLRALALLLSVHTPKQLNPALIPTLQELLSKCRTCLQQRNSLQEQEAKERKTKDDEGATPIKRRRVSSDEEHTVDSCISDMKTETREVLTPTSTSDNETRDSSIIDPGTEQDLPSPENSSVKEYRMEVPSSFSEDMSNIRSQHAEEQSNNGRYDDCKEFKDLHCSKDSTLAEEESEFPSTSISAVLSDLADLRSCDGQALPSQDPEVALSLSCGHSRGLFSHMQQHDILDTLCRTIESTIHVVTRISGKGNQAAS

CNC(=O)Cn1cc(NC(=O)CCl)cn1
inactive: USP34 -0.0314 | USP36 -0.0542 | USP38 -0.0407 | USP39 0.234 | USP4 -0.0895
